Bioassay records as filed in PubChem BioAssay.
RecA intein inh: blocks M. tuberculosis RecA intein splicing | cell-free RecA intein splicing, fluorescence | AID 2221 | 290,000 tested, 0.75% active | inhibition, % (test concentration not listed); in the data active means inhibition above about 30%; inconclusive means no clear call, values can overlap the other calls
Mtb hypoxia inh: Mtb hypoxia fluorescent reporter inhibition; M. tuberculosis hypoxia-regulated fluorescent reporter, fluorescence; fluorescence inhibition, % (no concentration beside the values); 300,000 tested, 0.1% active; AID 1159583; in the data active means fluorescence inhibition mostly above about 23%, no sharp cut-off; inactive means mostly below about 17%
FadD28 FP inh: M. tuberculosis FadD28 bisubstrate binding inhibition. FadD28 bisubstrate probe binding, fluorescence polarization. inhibition, % at 12.5 µM. 360,000 tested, 0.22% active. AID 588549; in the data active means inhibition above about 8.5%, passing the limit was not always enough; inconclusive means no clear call, values can overlap the other calls
Rv3671c protease: inhibitors of M. tuberculosis serine protease Rv3671c; inhibition, % at 5.96 µM; 320,000 tested, 0.048% active; AID 2606; in the data active means inhibition above about 38%;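 further: extracellular domain of Rv3671c used as enzyme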
Mtb UGM inh: Mtb UDP-galactopyranose mutase inhibition | P9WIQ1 | purified UGM, fluorescence polarization probe displacement | inhibition, % at 10 µM | 320,000 tested, 0.06% active | AID 504406; in the data active means inhibition above about 10%, passing the limit was not always enough; inconclusive means no clear call, values can overlap the other calls
Target sequence (P9WIQ1 whole entry, looked up): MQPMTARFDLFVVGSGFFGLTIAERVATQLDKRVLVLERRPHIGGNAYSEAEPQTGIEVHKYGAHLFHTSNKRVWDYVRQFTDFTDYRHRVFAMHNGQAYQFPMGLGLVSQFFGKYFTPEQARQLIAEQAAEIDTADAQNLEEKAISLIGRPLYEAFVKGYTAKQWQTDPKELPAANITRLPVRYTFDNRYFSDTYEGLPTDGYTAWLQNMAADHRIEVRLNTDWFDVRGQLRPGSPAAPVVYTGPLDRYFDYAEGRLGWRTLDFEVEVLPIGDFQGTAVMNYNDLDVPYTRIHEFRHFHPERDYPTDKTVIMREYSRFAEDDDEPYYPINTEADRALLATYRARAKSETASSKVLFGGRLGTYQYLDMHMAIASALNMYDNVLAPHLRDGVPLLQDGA
Mtb bLac sens: beta-lactam sensitization of Mtb H37Rv. M. tuberculosis H37Rv growth with meropenem, percent inhibition. inhibition, % at 25 µM. 330,000 tested, 0.27% active; call rule not given here;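 further: growth measured after seven days incubation then overnight dye step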
Of the large screens only hits and unclear results are named; the others gave an inactive call. In the library only some 0.92% were active in any assay of this set; here they are far more common.

COc1cc(C2C(C#N)=C(N)Oc3n[nH]c(-c4cccnc4)c32)ccc1OCC(N)=O (stereo not drawn)	RecA intein inh 46
COC(=O)CCC(=O)OC1(C)C(=O)C2=CN(CCCCO)C(c3ccc(OC)cc3)=CC2=C(Br)C1=O (stereo not drawn)	RecA intein inh 48 (no result: Mtb hypoxia inh, FadD28 FP inh)
COc1cc(/C=C(\C#N)c2nc3ccc(C)cc3[nH]2)cc([N+](=O)[O-])c1O	FadD28 FP inh 30 (not shown: RecA intein inh, Mtb hypoxia inh, Rv3671c protease, Mtb UGM inh, Mtb bLac sens)
CCOC(=O)N1CC=C2C(C#N)=C(N)C(C#N)(C#N)[C@H](c3ccc(OCC)c(OCC)c3)[C@H]2C1	none
CCOC(=O)C1=C(c2ccccc2)O/C(=C(/C#N)C(F)(F)F)S1	RecA intein inh 41.5 (no result: Mtb hypoxia inh, FadD28 FP inh)
Cc1ccc(S(=O)(=O)N2CCN(C(=O)c3cc(S(=O)(=O)N4CCOCC4)c(Cl)cc3Cl)CC2)cc1	Mtb hypoxia inh 28 (no result: RecA intein inh, Rv3671c protease, Mtb UGM inh, Mtb bLac sens)
CCOC(=O)C1=C(C)NC(=O)NC1c1ccc(OC(=O)c2ccco2)c(OC)c1 (stereo not drawn)	none
COc1cccc(CNS(=O)(=O)c2ccc(N3CCCC3=O)cc2)c1	none
O=C(c1cccs1)N1CCN(S(=O)(=O)c2ccc(F)cc2)CC1	none (no result: RecA intein inh, FadD28 FP inh)
Cc1cc(NC(=O)c2cc(C3CC3)on2)n(-c2ccccc2)n1	none
COc1cccc(C(=O)OCC(=O)NC(=O)NC2CCCC2)c1O	FadD28 FP inh 12
CC1(C)CC(=O)C2=C(C1)NC1=C(C(=O)c3ccccc31)C2c1ccccc1 (stereo not drawn)	none (no result: Mtb UGM inh)
Cn1c2c(c(=O)n(C)c1=O)[C@@]1(C(=O)Nc3ccccc31)C(C#N)=C(N)O2	RecA intein inh 34.3
COC(=O)C1C[C@@]2(O)C(O)C(O)C(O)CC2N1Cc1ccc(-c2ccccc2)cc1 (stereo partly drawn)	none (no result: RecA intein inh, FadD28 FP inh, Rv3671c protease, Mtb UGM inh, Mtb bLac sens)
CN(N=Nc1ccc([N+](=O)[O-])cc1)c1ccccc1	Mtb UGM inh 26 (no result: Mtb hypoxia inh)
Cc1ccc(-c2nnn(CC(=O)N3CCN(c4nc5ccccc5s4)CC3)n2)cc1	none
O=C(C1CCC(CNS(=O)(=O)c2ccccc2)CC1)N1CCOCC1 (stereo not drawn)	none
Cc1ccc(Cl)c2c(N=Nc3ccccc3)c(O)[nH]c12	Mtb UGM inh 11 (no result: Rv3671c protease)
COc1cc(/C=C2\SC(N)=NC2=O)ccc1OCC(=O)Nc1ccccc1C	Mtb hypoxia inh 57 (no result: RecA intein inh)
CCc1cc2c(=O)[nH]c(Cc3ccc(OC)cc3)nc2s1	none
CCOc1ccc(N2C(=O)NC(=O)C(=Cc3ccc(N4CCCCC4)o3)C2=O)cc1	Mtb hypoxia inh 40 (no result: RecA intein inh, FadD28 FP inh, Rv3671c protease, Mtb UGM inh, Mtb bLac sens)
CC(C)OC(=O)c1c(N)sc2c1CCCC2	none (no result: RecA intein inh)
N#C/C(=C/c1ccc(-c2ccc(S(N)(=O)=O)cc2)o1)c1nc2ccccc2s1	FadD28 FP inh 20 (no result: RecA intein inh)
COc1ccc(OCC(=O)NC(=S)Nc2ccc(N3CCOCC3)c(Cl)c2)cc1	Mtb hypoxia inh 38.1
O=CN1CCN(C(=O)c2cccc([N+](=O)[O-])c2)CC1	none
N#C/C(N=Nc1ccccc1O)=N\Nc1ccccc1O	FadD28 FP inh 9.4 (no result: Mtb hypoxia inh)
CC(=O)OCCNc1cc(Sc2nc3ccccc3[nH]2)c2nonc2c1[N+](=O)[O-]	none (not shown: Mtb hypoxia inh)
Cc1ccc(NC(=S)NNC(=O)c2ccc(N3CCOCC3)c([N+](=O)[O-])c2)cc1Cl	FadD28 FP inh 10.8 (no result: Mtb hypoxia inh)
CCn1c(CSc2nnc3ccccn23)nc2cc(C(=O)O)ccc21	FadD28 FP inh 13
COc1ccc(NC(C)=O)cc1NC(=O)c1cccc(S(=O)(=O)N2CCN(Cc3ccccc3)CC2)c1	none (no result: RecA intein inh, Mtb hypoxia inh)
Cn1[nH]cc(C=NC(N)=O)c1=O	none (no result: RecA intein inh, Mtb hypoxia inh, Rv3671c protease, Mtb UGM inh, Mtb bLac sens)
CCCS(=O)(=O)N1CCN(Cc2ccc3c(c2)c2ccccc2n3CC)CC1	Mtb hypoxia inh 41
CC(C)n1c(SCCCc2ccccc2)nc2c1c(=O)[nH]c(=O)n2C	none (no result: Rv3671c protease, Mtb UGM inh, Mtb bLac sens)
CC(=O)Nc1ccc(S(=O)(=O)N(C)CC(=O)OCC(=O)N(CC(C)C)C2CCS(=O)(=O)C2)cc1 (stereo not drawn)	none
CN(C)S(=O)(=O)c1ccc(N2CCOCC2)c(C(=O)O)c1	none
COc1ccc(OC)c(-c2oc3ccccc3c(=O)c2O)c1	none
COc1ccc(N2CCN(C(=O)c3ccc(-c4nc5ccccc5s4)o3)CC2)cc1	none (no result: RecA intein inh)
Cc1sc(NC(=O)/C=C/C(=O)O)c(C(N)=O)c1-c1ccc(C(C)(C)C)cc1	RecA intein inh 61.3
COc1cc(/C=N/NC(=O)COc2c(C)cc([N+](=O)[O-])cc2C)ccc1OC(=O)c1ccccc1Br	none (no result: Mtb hypoxia inh)
CCN(CC)C(=O)CSC1=N/C(=C/c2ccco2)C(=O)N1c1ccc(OC)c(Cl)c1	none (no result: Mtb hypoxia inh)
CCC(C)N(CC(=O)Nc1cccc(C)c1C)C(=O)CCl (stereo not drawn)	RecA intein inh 43
Cc1cccc(C(=O)NC2CC(C)(C)NC(C)(C)C2)c1	none (no result: Mtb hypoxia inh)
O=C1NC(=S)SC1=Cc1ccccc1Cl	none (no result: RecA intein inh, Rv3671c protease, Mtb UGM inh, Mtb bLac sens)
O=C1C(Cl)=C(NCc2ccco2)C(=O)c2ccccc21	none (no result: RecA intein inh, Rv3671c protease, Mtb UGM inh, Mtb bLac sens)
CC(C)Sc1nsc2nc(=O)c(/C=C3\C=Nc4ccccc43)c(N)n12	FadD28 FP inh 19
CCOC(=O)c1c(NC(=O)/C=C\C(=O)O)sc(C)c1-c1ccccc1	RecA intein inh 56.3 (no result: Mtb hypoxia inh)
Cn1cnc([N+](=O)[O-])c1Sc1nnc(-c2cccnc2)n1C	RecA intein inh 39 (no result: Rv3671c protease)
C=C(C)CN1CCN(c2c(CCC#N)c(C)c(C#N)c3nc4ccccc4n23)CC1	none (no result: Mtb hypoxia inh)
C/C(CC(=O)Nc1cc(C)ccn1)=N\NC(=O)c1ccc(C)cc1	RecA intein inh 62 (no result: Mtb hypoxia inh)
CCCCOC(=O)CSCC(=O)N1N=C(c2cccs2)CC1c1ccc(F)cc1 (stereo not drawn)	none
O=C(O)c1ccc2c(c1)[C@@H]1C=CC[C@@H]1[C@H](c1ccccn1)N2	FadD28 FP inh 19
COc1ccc(-c2nnn(CC(=O)c3c[nH]c4ccccc34)n2)cc1OC	FadD28 FP inh 14.6
Cc1nn(-c2ccccc2)c(Cl)c1/C=N/Nc1ccc(S(=O)(=O)Nc2ccccc2C(=O)O)cc1[N+](=O)[O-]	FadD28 FP inh 12.0 (no result: Mtb hypoxia inh)
Cc1ccc(C)c(NC2=C(Cl)C(=O)OC2OC(=O)c2ccco2)c1 (stereo not drawn)	RecA intein inh 46
CCOc1cccc(C=NNc2ccc(S(=O)(=O)Nc3ccccc3C(=O)O)cc2[N+](=O)[O-])c1O	FadD28 FP inh 17.3 (no result: RecA intein inh)
Cc1ccc(NC(=S)/C(=C(\[O-])c2ccc(F)cc2)[n+]2ccccc2)cc1	RecA intein inh 30.3
Cc1ccccc1-n1ccnc1SCC(=O)O	none
O=C(O)CCC(=O)Nc1nc2nc(-c3ccccc3)cc(-c3ccccc3)n2n1	none (no result: Mtb hypoxia inh)
O=C1NC(=O)N(c2ccc3c(c2)OCO3)C(=O)C1=Cc1ccc(N2CCCC2)o1	Mtb hypoxia inh 40 (no result: RecA intein inh, FadD28 FP inh, Rv3671c protease, Mtb UGM inh, Mtb bLac sens)
